Laboratory results: paper PMC7862700, “An all-to-all approach to the identification of sequence-specific readers for epigenetic DNA modifications on cytosine”

What was measured:
Experiment in all cases: DAPPL (digital affinity profiling via proximity ligation, sequencing); 10 mM Tris-HCl pH 7.5, 50 mM NaCl, 1 mM DTT, 4% glycerol, room temperature, 30 min; GST-TFs on glutathione beads, 16-mer random dsDNA library, 0.1% formaldehyde crosslink after washing; high values mean tight binding
Settings in all cases: protein: recombinant; tags: N-terminal GST; dsDNA, one strand shown
[1] = molecular target: T1, FLI1 (Homo sapiens, UniProt Q01543 1-452)
T1 sequence: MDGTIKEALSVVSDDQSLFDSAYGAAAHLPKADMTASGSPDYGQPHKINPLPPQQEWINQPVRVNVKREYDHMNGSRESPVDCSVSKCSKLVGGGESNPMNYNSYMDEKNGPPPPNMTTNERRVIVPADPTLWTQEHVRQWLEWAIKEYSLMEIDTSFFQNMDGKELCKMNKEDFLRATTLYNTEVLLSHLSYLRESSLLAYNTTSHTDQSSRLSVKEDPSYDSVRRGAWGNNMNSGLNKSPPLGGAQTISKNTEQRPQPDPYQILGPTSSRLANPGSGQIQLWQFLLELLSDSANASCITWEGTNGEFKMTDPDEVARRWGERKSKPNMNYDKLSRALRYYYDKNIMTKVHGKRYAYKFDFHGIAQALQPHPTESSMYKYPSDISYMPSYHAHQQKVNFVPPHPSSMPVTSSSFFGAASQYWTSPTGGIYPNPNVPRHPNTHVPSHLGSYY
How it was run: (§1)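 The binding signal reported is, for every hexamer, its read frequency for a factor over its read frequency for the tag-only sample. Reads came from pools of yeast-expressed, GST-fused human transcription factors on glutathione beads, barcoded with DNA and mixed with that sample, which were incubated with 200 nmole of a random double-stranded 16-mer DNA library in Tris/NaCl/DTT/glycerol buffer at room temperature for 30 min. After washing, the pools were crosslinked with 0.1% formaldehyde, proximity-ligated with BsaI/T4 ligase for 1 h at 37 °C, PCR-amplified and sequenced on an Illumina NextSeq500.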

[2] = molecular target: T2, ELK1 (Homo sapiens, UniProt P19419 1-428)
T2 sequence: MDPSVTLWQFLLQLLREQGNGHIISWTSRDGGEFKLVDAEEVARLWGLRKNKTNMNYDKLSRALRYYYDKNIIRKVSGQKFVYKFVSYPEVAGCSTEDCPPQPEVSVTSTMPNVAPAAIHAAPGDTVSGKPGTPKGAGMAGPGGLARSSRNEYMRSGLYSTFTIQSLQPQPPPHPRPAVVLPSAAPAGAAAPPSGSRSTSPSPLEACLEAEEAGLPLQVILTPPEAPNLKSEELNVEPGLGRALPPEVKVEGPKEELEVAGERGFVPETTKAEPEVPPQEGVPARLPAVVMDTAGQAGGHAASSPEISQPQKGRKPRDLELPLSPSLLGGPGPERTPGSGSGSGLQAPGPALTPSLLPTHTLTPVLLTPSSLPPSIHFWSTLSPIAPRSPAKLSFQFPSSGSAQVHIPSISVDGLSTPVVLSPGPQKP
How it was run: as §1

[3] = molecular target: T3, GABPA (Homo sapiens, UniProt Q06546 1-454)
T3 sequence: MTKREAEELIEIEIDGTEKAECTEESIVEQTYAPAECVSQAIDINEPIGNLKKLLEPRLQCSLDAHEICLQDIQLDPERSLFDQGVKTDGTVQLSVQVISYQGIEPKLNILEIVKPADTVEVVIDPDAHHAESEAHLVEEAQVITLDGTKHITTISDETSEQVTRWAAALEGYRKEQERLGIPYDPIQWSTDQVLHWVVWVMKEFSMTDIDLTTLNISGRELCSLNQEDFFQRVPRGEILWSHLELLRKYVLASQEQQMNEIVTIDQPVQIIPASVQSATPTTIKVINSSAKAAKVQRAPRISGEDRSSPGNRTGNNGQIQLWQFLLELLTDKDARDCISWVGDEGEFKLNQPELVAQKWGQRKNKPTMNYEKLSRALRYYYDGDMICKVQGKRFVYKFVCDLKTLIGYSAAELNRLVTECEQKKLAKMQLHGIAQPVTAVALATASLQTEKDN
How it was run: as §1

[4] = molecular target: T4, ERG (Homo sapiens, UniProt P11308 1-479)
T4 sequence: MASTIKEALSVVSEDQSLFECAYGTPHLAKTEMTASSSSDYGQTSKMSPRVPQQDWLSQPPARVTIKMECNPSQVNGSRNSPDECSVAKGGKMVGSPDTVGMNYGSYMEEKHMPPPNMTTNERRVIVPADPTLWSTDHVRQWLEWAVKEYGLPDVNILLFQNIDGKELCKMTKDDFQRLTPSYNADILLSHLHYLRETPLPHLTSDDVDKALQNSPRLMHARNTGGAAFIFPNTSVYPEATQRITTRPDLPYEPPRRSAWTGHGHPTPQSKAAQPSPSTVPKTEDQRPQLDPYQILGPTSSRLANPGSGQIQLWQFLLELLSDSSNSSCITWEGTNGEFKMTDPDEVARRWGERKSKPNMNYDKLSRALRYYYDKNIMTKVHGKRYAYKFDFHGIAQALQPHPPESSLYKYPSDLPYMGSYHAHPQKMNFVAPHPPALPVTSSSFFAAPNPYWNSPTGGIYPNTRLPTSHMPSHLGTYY
How it was run: as §1

[5] = molecular target: ELF1 (Homo sapiens, UniProt P32519 1-619)
ELF1, sequence (P32519 whole entry): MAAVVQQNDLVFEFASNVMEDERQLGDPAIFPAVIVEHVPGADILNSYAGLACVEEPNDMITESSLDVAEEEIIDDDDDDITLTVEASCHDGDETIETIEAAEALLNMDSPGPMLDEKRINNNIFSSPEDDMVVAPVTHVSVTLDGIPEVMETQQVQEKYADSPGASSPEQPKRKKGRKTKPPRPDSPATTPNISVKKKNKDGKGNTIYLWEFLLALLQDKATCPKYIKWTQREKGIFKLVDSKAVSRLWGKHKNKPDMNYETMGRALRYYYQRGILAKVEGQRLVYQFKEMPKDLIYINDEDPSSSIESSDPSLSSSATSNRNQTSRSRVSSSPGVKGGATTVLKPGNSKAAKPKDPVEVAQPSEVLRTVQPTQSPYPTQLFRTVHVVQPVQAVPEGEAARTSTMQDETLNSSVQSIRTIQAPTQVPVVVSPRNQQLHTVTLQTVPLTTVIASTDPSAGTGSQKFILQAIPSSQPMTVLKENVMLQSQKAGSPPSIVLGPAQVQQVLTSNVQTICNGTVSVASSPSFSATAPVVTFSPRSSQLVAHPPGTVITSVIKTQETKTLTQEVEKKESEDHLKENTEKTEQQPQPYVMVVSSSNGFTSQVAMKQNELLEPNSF
How it was run: as §1

[6] = molecular target: T5, EHF (Homo sapiens, UniProt Q9NZC4 1-300)
T5 sequence: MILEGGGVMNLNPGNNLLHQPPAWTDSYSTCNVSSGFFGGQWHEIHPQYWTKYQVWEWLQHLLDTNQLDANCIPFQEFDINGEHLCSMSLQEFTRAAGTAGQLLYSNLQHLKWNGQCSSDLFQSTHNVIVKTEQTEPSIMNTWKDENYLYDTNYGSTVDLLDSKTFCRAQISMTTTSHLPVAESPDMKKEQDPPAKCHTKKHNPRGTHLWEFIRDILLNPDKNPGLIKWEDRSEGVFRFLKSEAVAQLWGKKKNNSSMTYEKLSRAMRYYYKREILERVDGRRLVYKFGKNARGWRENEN
How it was run: as §1

[7] = molecular target: SPI1 (Homo sapiens, UniProt P17947 1-270)
How it was run: as §1

[8] = molecular target: SPIB (Homo sapiens, UniProt Q01892 1-262)
SPIB, sequence (Q01892 whole entry): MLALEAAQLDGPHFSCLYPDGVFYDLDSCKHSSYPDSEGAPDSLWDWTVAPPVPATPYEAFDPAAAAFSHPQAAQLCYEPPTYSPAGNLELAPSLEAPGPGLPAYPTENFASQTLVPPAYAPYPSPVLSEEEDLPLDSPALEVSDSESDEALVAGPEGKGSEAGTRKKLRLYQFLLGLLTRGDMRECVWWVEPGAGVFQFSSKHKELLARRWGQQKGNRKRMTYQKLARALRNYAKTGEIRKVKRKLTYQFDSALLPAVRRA
How it was run: as §1

[9] = molecular target: T6, ELK3 (Homo sapiens, UniProt P41970 1-407)
T6 sequence: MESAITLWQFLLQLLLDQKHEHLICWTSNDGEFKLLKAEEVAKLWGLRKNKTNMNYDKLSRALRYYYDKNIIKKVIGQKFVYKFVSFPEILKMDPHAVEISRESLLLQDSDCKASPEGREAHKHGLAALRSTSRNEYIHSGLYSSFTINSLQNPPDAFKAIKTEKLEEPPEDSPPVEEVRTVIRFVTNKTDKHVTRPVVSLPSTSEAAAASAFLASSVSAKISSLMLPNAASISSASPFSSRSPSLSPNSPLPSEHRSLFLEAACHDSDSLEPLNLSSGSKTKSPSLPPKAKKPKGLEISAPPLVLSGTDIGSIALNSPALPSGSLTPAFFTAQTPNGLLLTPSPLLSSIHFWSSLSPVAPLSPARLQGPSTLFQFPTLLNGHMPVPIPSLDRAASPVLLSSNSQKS
How it was run: as §1

| Sequence | binding signal [1] | binding signal [2] | binding signal [3] | binding signal [4] | binding signal [5] | binding signal [6] | binding signal [7] | binding signal [8] | binding signal [9] |
| --- | --- | --- | --- | --- | --- | --- | --- | --- | --- |
| ATAACA | 1.2 fold enrichment (6-mer frequency, TF over GST control) | 1.29 fold enrichment (6-mer frequency, TF over GST control) | 1.22 fold enrichment (6-mer frequency, TF over GST control) | 1.25 fold enrichment (6-mer frequency, TF over GST control) | 1.28 fold enrichment (6-mer frequency, TF over GST control) | 1.19 fold enrichment (6-mer frequency, TF over GST control) | 1.16 fold enrichment (6-mer frequency, TF over GST control) | 1.33 fold enrichment (6-mer frequency, TF over GST control) | 1.24 fold enrichment (6-mer frequency, TF over GST control) |
| TCTCGG | 1.69 fold enrichment (6-mer frequency, TF over GST control) | 1.41 fold enrichment (6-mer frequency, TF over GST control) | 1.5 fold enrichment (6-mer frequency, TF over GST control) | 1.38 fold enrichment (6-mer frequency, TF over GST control) | 1.46 fold enrichment (6-mer frequency, TF over GST control) | 1.29 fold enrichment (6-mer frequency, TF over GST control) | 1.52 fold enrichment (6-mer frequency, TF over GST control) | 1.44 fold enrichment (6-mer frequency, TF over GST control) | 1.42 fold enrichment (6-mer frequency, TF over GST control) |
| CATCTC | 1.42 fold enrichment (6-mer frequency, TF over GST control) | 1.3 fold enrichment (6-mer frequency, TF over GST control) | 1.34 fold enrichment (6-mer frequency, TF over GST control) | 1.24 fold enrichment (6-mer frequency, TF over GST control) | 1.37 fold enrichment (6-mer frequency, TF over GST control) | 1.31 fold enrichment (6-mer frequency, TF over GST control) | 1.36 fold enrichment (6-mer frequency, TF over GST control) | 1.26 fold enrichment (6-mer frequency, TF over GST control) | 1.22 fold enrichment (6-mer frequency, TF over GST control) |
| CCGGAT | 3.23 fold enrichment (6-mer frequency, TF over GST control) | 3.45 fold enrichment (6-mer frequency, TF over GST control) | 2.97 fold enrichment (6-mer frequency, TF over GST control) | 4.05 fold enrichment (6-mer frequency, TF over GST control) | 2.97 fold enrichment (6-mer frequency, TF over GST control) | 3.16 fold enrichment (6-mer frequency, TF over GST control) | 2.86 fold enrichment (6-mer frequency, TF over GST control) | 3.26 fold enrichment (6-mer frequency, TF over GST control) | 3.33 fold enrichment (6-mer frequency, TF over GST control) |
| GACTTC | 2.39 fold enrichment (6-mer frequency, TF over GST control) | 2.65 fold enrichment (6-mer frequency, TF over GST control) | 2.3 fold enrichment (6-mer frequency, TF over GST control) | 2.84 fold enrichment (6-mer frequency, TF over GST control) | 2.36 fold enrichment (6-mer frequency, TF over GST control) | 2.51 fold enrichment (6-mer frequency, TF over GST control) | 3.04 fold enrichment (6-mer frequency, TF over GST control) | 2.51 fold enrichment (6-mer frequency, TF over GST control) | 2.61 fold enrichment (6-mer frequency, TF over GST control) |
| ACGACT | 1.27 fold enrichment (6-mer frequency, TF over GST control) | 1.28 fold enrichment (6-mer frequency, TF over GST control) | 1.36 fold enrichment (6-mer frequency, TF over GST control) | 1.24 fold enrichment (6-mer frequency, TF over GST control) | 1.19 fold enrichment (6-mer frequency, TF over GST control) | 1.17 fold enrichment (6-mer frequency, TF over GST control) | 1.27 fold enrichment (6-mer frequency, TF over GST control) | 1.17 fold enrichment (6-mer frequency, TF over GST control) | 1.24 fold enrichment (6-mer frequency, TF over GST control) |
| CCCTAT | 1.33 fold enrichment (6-mer frequency, TF over GST control) | 1.33 fold enrichment (6-mer frequency, TF over GST control) | 1.32 fold enrichment (6-mer frequency, TF over GST control) | 1.32 fold enrichment (6-mer frequency, TF over GST control) | 1.32 fold enrichment (6-mer frequency, TF over GST control) | 1.25 fold enrichment (6-mer frequency, TF over GST control) | 1.45 fold enrichment (6-mer frequency, TF over GST control) | 1.35 fold enrichment (6-mer frequency, TF over GST control) | 1.46 fold enrichment (6-mer frequency, TF over GST control) |
| AACGAT | 1.28 fold enrichment (6-mer frequency, TF over GST control) | 1.16 fold enrichment (6-mer frequency, TF over GST control) | 1.13 fold enrichment (6-mer frequency, TF over GST control) | 1.21 fold enrichment (6-mer frequency, TF over GST control) | 1.24 fold enrichment (6-mer frequency, TF over GST control) | 1.17 fold enrichment (6-mer frequency, TF over GST control) | 1.17 fold enrichment (6-mer frequency, TF over GST control) | 1.21 fold enrichment (6-mer frequency, TF over GST control) | 1.24 fold enrichment (6-mer frequency, TF over GST control) |
